Laboratory results taken from PubChem BioAssay AID1159580 (chemical genetic matrix, 2015).
Where “and” joins values, the source holds several entries; their conditions need not be identical. Equal entries are not always repeated. Hit rate of the full screen: of about 5,500 compounds, about 2,000 (36%) were called active. Another 18% or so got no clear call; they are omitted. No stated cut-off is given here; in the data, active means normalized growth mostly below about 0.91 (no sharp cut-off); inconclusive means no clear call, values can overlap the other calls; inactive means mostly above about 0.92. The list shows a part of the results.

Test: chemical genetic growth profiling, strain panel (AID 1159580);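 further: tested at 20 µM; growth read once vehicle control cultures reached saturation at 30 °C; 1 = growth at the plate median or of vehicle wells; lower values mean less growth of the strain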
Conditions: S. cerevisiae deletion strains, growth OD

Measured: normalized growth

COc1cc2ccc(=O)oc2c2ccoc12
inactive: locus YAL021C, strain ccr4, active compounds read low 0.941 | locus YAL030W, strain snc1, active compounds read low 0.982 | locus YBL061C, strain skt5, active compounds read low 0.999 | locus YBR021W, strain FUR4, active compounds read low 1.04 | locus YBR023C, strain chs3, active compounds read low 0.932 | locus YBR171W, strain sec66, active compounds read low 0.984 | locus YBR229C, strain ROT2, active compounds read low 0.998 | locus YBR279W, strain paf1, active compounds read low 0.99 | locus YCL029C, strain bik1, active compounds read low 0.982 | locus YCR088W, strain abp1, active compounds read low 1.01 | locus YDL005C, strain med2, active compounds read low 0.994 | locus YDL035C, strain GPR1, active compounds read low 0.971 | locus YDL040C, strain nat1, active compounds read low 1 | locus YDL074C, strain BRE1, active compounds read low 0.85 | locus YDL101C, strain DUN1, active compounds read low 0.94 | locus YDL134C, strain PPH21, active compounds read low 0.964 | locus YDL185W, strain tfp1, active compounds read low 0.937 | locus YDL192W, strain arf1, active compounds read low 0.955 | locus YDR001C, strain nth1, active compounds read low 0.994 | locus YDR069C, strain doa4, active compounds read low 0.905 | locus YDR101C, strain arx1, active compounds read low 0.985 | locus YDR137W, strain rgp1, active compounds read low 1.03 | locus YDR162C, strain NBP2, active compounds read low 0.974 | locus YDR318W, strain mcm21, active compounds read low 0.965 | locus YDR388W, active compounds read low 1 | locus YDR502C, strain sam2, active compounds read low 0.958 | locus YEL037C, strain rad23, active compounds read low 0.957 | locus YEL061C, strain CIN8 (second series), active compounds read low 0.99 | locus YER016W, strain bim1, active compounds read low 1 | locus YER110C, active compounds read low 0.975 | locus YER111C, strain swi4, active compounds read low 1 | locus YER155C, strain BEM2, active compounds read low 1.02 | locus YER167W, strain BCK2, active compounds read low 1.01 | locus YFR010W, strain ubp6, active compounds read low 0.915 | locus YGL078C, strain dbp3, active compounds read low 0.967 | locus YGL086W, strain mad1, active compounds read low 0.969 | locus YGL167C, strain pmr1, active compounds read low 0.998 | locus YGL227W, strain vid30, active compounds read low 0.999 | locus YGL248W, strain PDE1, active compounds read low 0.952 | locus YGR078C, strain PAC10, active compounds read low 0.977 | locus YHR013C, strain ard1, active compounds read low 0.953 | locus YHR030C, strain SLT2, active compounds read low 1 and 0.986 | locus YHR079C, strain IRE1 (second series), active compounds read low 0.961 | locus YHR079C, strain IRE1, active compounds read low 1.02 | locus YHR094C, strain hxt1, active compounds read low 0.996 | locus YHR129C, strain ARP1, active compounds read low 1 | locus YIL066C, strain RNR3, active compounds read low 1 | locus YIL073C, strain SPO22, active compounds read low 0.957 | locus YIL125W, strain kgd1, active compounds read low 1.01 | locus YIR030C, strain dcg1, active compounds read low 0.993 | locus YJL092W, strain hpr5, active compounds read low 0.973 | locus YJL095W, strain BCK1 (second series), active compounds read low 0.937 | locus YJL095W, strain BCK1, active compounds read low 0.906 and 0.992 | locus YJL134W, strain LCB3, active compounds read low 1 | locus YJL154C, strain vps35, active compounds read low 0.996 | locus YJL168C, strain set2, active compounds read low 0.983 | locus YJL187C, strain SWE1 (second series), active compounds read low 0.98 | locus YJR043C, strain POL32, active compounds read low 0.921
active: locus YAL026C, strain drs2, active compounds read low 0.859 | locus YBR009C, strain hhf1, active compounds read low 0.777 | locus YBR231C, strain swc5, active compounds read low 0.733 | locus YCL011C, strain gbp2, active compounds read low 0.823 | locus YCL016C, strain dcc1, active compounds read low 0.828 | locus YCL069W, strain vba3, active compounds read low 0.915 | locus YDR159W, strain sac3, active compounds read low 0.829 | locus YDR195W, strain ref2 1.3 [resistant] | locus YDR297W, strain sur2, active compounds read low 0.903 | locus YDR334W, strain swr1, active compounds read low 0.772 | locus YDR335W, strain msn5, active compounds read low 0.896 | locus YDR392W, strain spt3, active compounds read low 0.665 | locus YEL003W, strain gim4, active compounds read low 0.818 | locus YER015W, strain faa2, active compounds read low 0.92 | locus YER155C, strain BEM2 (second series), active compounds read low 0.731 | locus YGL173C, strain kem1, active compounds read low 0.862 | locus YGL240W, strain doc1, active compounds read low 0.692 | locus YGL253W, strain hxk2, active compounds read low 0.892 | locus YGR135W, strain pre9, active compounds read low 0.893 | locus YGR252W, strain gcn5, active compounds read low 0.76 | locus YHR027C, strain rpn1, active compounds read low 0.881 | locus YHR142W, strain chs7, active compounds read low 0.838 | locus YHR200W, strain rpn10, active compounds read low 0.899 | locus YJL115W, strain asf1, active compounds read low 0.883 | locus YJL129C, strain trk1, active compounds read low 1.14 [resistant] | locus YJL164C, strain tpk1, active compounds read low 0.902 | locus YJL166W, strain qcr8, active compounds read low 0.826
